Twelve compounds from PubChem BioAssay (NCI) can be followed below.

SMILES strings stand for the structures. Compounds without any hit were thinned out: in the full panel of roughly 83,000, 20% have a hit.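 Values shown are percent growth following 48 h exposure of cells in 96-well plates to a single concentration of compound; below 10 was considered active.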 Activity calls are given as the source filed them.

The subject of the first test is SNB-75 CNS. The experiment in a line: NCI-60 one-dose screen, 48 h (100 = growth as untreated, 0 = no growth, -100 = all killed). The settings on record: 10 µM.
In the case of `O=C(Nc1cccc2c1CCCC2)c1cc2ccccc2cc1O`, the growth is 63.8% (inactive). On the same count and under the same terms, the same measure for `O=C1/C=C/[C@@H](O)[C@@H]2C[C@@H](O)C[C@H]2/C=C/CCC[C@H](CCc2ccc(NC(=S)Nc3ccc4c(c3)C(=O)OC43c4ccc(O)cc4Oc4cc(O)ccc43)cc2)O1`: 48.9% (inactive); for `COc1cc(/C=C/c2cc(/C=C/c3ccc(O)c(OC)c3)nc(N)n2)ccc1O`: 5.5% (active); for `CC(=O)Oc1cc(OC(C)=O)c2ccccc2c1OC(C)=O`: 85.7% (inactive).

In the case of `CCOc1ccccc1/C=N\N=C\c1ccccc1O`, the growth was 97.6% (inactive).

The next test deals with SNB-19 CNS. The test is described as above. The settings on record: 10 µM.
For `COc1ccc(/C=C2\CCCC3=C2NC(N)=NC3c2ccc(OC)cc2)cc1` (configuration not stated), the growth is 92.1% (inactive). Still for that read-out and setting: as for `CN(C)CCCOc1cccc(NC2=C(Cl)C(=O)C(Nc3cccc(OCCCN(C)C)c3)=C(Cl)C2=O)c1`, the figure is -42.3% (active); as for `N#CC1=C(N)Oc2cc(N)ccc2C1c1cccnc1` (configuration not stated), 103% (inactive); as for `COc1cc(/C=C/c2cc(/C=C/c3ccc(O)c(OC)c3)n(C(=O)Nc3ccc(C)cc3)n2)ccc1O`, 20.3% (inactive). In the case of `Cc1ccc(-n2nnnc2N)c(C)c1`, the growth was 113% (inactive). With `CCCCN(CCCC)C(=O)[C@H](CC)[C@@H]1CC[C@@H](C)[C@@H]([C@H](C)[C@@H](O)[C@@H](C)C(=O)[C@H](CC)C2O[C@]3(C=C[C@@H](O)[C@]4(CC[C@@](C)([C@H]5CC[C@](O)(CC)[C@H](C)O5)O4)O3)[C@H](C)C[C@@H]2C)O1` (some centres not stated), the growth is 15.3% (inactive). Same read-out and setting: the same measure for `COc1ccc2c(c1)C(=O)/C(=C/c1ccc([N+](=O)[O-])o1)O2`: 19.9% (inactive).
